# KDM4E inh: JMJD2E (human) inhibition | actives 1.6% (n = 230,000) | B2RXH2 | JMJD2E catalytic domain, FDH-coupled NADH fluorescence (FDH is formaldehyde dehydrogenase) | Potency, µM (highest dose often 57.1 µM), for inactives: at the top dose activity change, negative = inhibition, usual class: inhibitors; active = well fitted inhibition curve with a large enough effect, not every such curve was filed as active; inconclusive = small, poorly fitted or top-dose-only effect, or another doubt; inactive = no such curve, though single readings can be large or run the other way;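 also: potency is read from the fitted curve at half-maximal effect; 0% = wells with enzyme and -100% = buffer wells without enzyme; nearly all actives have a fitted effect of over 50% in size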
# HttQ103 aggreg: reduces HttQ103-GFP aggregates in PC12 cells | PC12 HttQ103-GFP aggregates, Acumen cytometry, 40 h | Potency, µM (titrated, usually from 46.1 µM), without a hit: at the top dose activity change, negative = inhibition, most hits filed as inhibitors | actives 1.1% (n = 220,000) | AID 1688; also: potency is read from the fitted curve at half-maximal effect; % is scaled to controls: 0 for no effect and ±100 for the full control effect; nearly all actives have a fitted effect of over 60% in size
#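 Multiplexed with ATP-based cell death, this channel scores GFP aggregates in PC12 cells expressing inducible HTTex1-Q103-GFP. Induction used 100 nM tebufenozide; compounds were tested in concentration series.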
# ALDH1A1 block: ALDH1A1 (human) enzyme inhibition; Purified ALDH1A1, NADH fluorescence, propionaldehyde substrate; actives 7.3% (n = 220,000); Potency, µM (highest dose often 75.3 µM), for the others: top-dose activity, negative = inhibition, hits mostly inhibitors; active = well fitted inhibition curve with a large enough effect, not every such curve was filed as active; inconclusive = small, poorly fitted or top-dose-only effect, or another doubt; inactive = no such curve, though single readings can be large or run the other way;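 also: potency is read from the fitted curve at half-maximal effect; plate controls were no enzyme wells and a reference inhibitor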
# Target sequence (P00352 whole entry, looked up): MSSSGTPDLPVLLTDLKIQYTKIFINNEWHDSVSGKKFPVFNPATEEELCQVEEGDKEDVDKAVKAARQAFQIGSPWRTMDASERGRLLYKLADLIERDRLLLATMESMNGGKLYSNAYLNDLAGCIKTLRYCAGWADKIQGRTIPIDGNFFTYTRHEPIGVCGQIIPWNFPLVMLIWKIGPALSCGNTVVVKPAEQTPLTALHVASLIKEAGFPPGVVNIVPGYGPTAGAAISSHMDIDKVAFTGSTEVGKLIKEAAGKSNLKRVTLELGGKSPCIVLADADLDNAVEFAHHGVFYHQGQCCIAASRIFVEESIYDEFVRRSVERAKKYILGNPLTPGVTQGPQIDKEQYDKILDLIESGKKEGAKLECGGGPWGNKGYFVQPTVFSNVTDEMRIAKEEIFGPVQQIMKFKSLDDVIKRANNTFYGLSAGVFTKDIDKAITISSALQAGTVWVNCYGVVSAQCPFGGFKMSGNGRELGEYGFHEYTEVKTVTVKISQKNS
# HPGD inh: HPGD (human) dehydrogenase inhibition; P15428; purified HPGD, NADH fluorescence kinetic, PGE2 substrate; Potency, µM, without a hit: at the highest dose activity change, negative = inhibition, usual class: inhibitors; actives 4.3% (n = 150,000); active = well fitted inhibition curve with a large enough effect, not every such curve was filed as active; inconclusive = small, poorly fitted or top-dose-only effect, or another doubt; inactive = no such curve, though single readings can be large or run the other way; also: potency is read from the fitted curve at half-maximal effect; % is scaled to controls: 0 for no effect and ±100 for the full control effect
# Target sequence (P15428 whole entry, looked up): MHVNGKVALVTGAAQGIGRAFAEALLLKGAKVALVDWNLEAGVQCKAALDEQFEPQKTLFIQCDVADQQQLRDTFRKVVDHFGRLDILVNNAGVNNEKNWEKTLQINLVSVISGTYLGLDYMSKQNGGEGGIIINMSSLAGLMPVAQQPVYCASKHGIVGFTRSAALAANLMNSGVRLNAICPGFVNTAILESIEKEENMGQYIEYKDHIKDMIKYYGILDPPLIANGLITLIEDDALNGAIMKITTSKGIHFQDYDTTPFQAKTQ
#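 NADH formation kinetics: reaction with 30 uM PGE2 and 1 mM NAD+ (final), 20 nM enzyme, Tris-HCl pH 8 with Tween 20, after 15 min compound preincubation at room temperature. Fluorescence change, last versus first of five reads.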
# HTT ATP protect: protects HTT-Q103 PC12 cells, measured by ATP | PC12 HTT-Q103 induced, cytoprotection, ATP luminescence, 40 h | Potency, µM (titrated, usually from 56.4 µM), for inactives: cytoprotection (ATP increase), hits mostly activators | actives 0.14% (n = 230,000); also: potency is read from the fitted curve at half-maximal effect; % of control where 0% means no effect; nearly all actives have a fitted effect of over 45% in size
#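 PC12 cells with ecdysone-inducible HTT exon 1 Q103-GFP, induced with 100 nM tebufenozide and co-treated with library compounds in a dose series (1536-well, 1500 cells/well). Cytoprotection read as ATP content by ATPlite luminescence.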
# CBFb RUNX1 block: inhibitors of human CBF-beta and RUNX1 interaction. 230,000 tested, under 10 active. Potency, µM (doses to about 59.8 µM), for the others: at the highest dose activity, negative = inhibition, hits mostly inhibitors. AlphaScreen CBFb-His/RUNX1-biotin binding, biochemical. Q01196+Q13951; also: % of control where 0% means no effect
#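 AlphaScreen binding: CBFb-His and RUNX1-biotin (30 nM each) preincubated 20 min, compound added for 15 min, then nickel and streptavidin beads for 90 min, all at room temperature. Disruption of the interaction by any mechanism counts as activity.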
# Starred values were filed as active, the others as inactive; ? = inconclusive; nt = no result given; [ ] = another dose, or the depositor's remark. Most compounds without a hit are left out; they make up all but 9.8% or so of the library. Unless noted, calls follow the shape of the dose curve; as a rule, active = well fitted curve in the direction sought with a large enough effect; inconclusive = small, poorly fitted or top-dose-only effect, or another doubt; inactive = no such curve, though single readings can be large; an effect the other way counts as inactive or inconclusive.
SMILES,KDM4E inh,HttQ103 aggreg,ALDH1A1 block,HPGD inh,HTT ATP protect,CBFb RUNX1 block
C=CC[N+]1(CC(=O)NCc2ccc(NC(C)=O)cc2)CCOCC1,-16%,-16%[9.22 µM],nt,nt,0%[10 µM],15%
O=C(OCc1nc2scc(-c3ccccc3)c2c(=O)[nH]1)c1cccc([N+](=O)[O-])c1,0%,-15%,?,nt,-3%[10 µM],-11%
CCCN1C(=O)/C(=C/c2ccc(N3CCCC3)c(C)c2)NC1=S,-13%,13µM*,0.22µM*,-30%,-106%,-3%
CCOC(=O)C1CCN(C(=O)CSc2ccc(Br)cc2)CC1,2%,7%[9.22 µM],32µM*,nt,-32%,5%
COCCCn1c(-c2ccc(S(=O)(=O)N3CCOCC3)cc2)csc1=Nc1ccccc1,-18%,?,14µM*,?,4%,-10%
COc1ccc(/C=N/NS(=O)(=O)c2ccccc2)cc1OS(=O)(=O)c1ccc(C)cc1,-9%,-2%,7.1µM*,-4%,3%,-6%
COc1ccc(/C=C/C(=O)NC(=S)NCc2ccccc2)cc1OC,?,3%[9.22 µM],nt,nt,7%[10 µM],7%
CCOc1ccc(C(=O)NC(=S)Nc2cccc(NC(=O)c3ccco3)c2)cc1[N+](=O)[O-],-11%,-10%,3.2µM*,-28%,10%[10 µM],5%
COCCOC(=O)c1c(C)oc2ccc(NS(=O)(=O)c3ccccc3)cc12,-1%,-8%,20µM*,-15%,3%[10 µM],5%
Oc1ccc(C(=S)N2CCN(c3cccc(Cl)c3)CC2)cc1,-8%,17%,7.9µM*,nt,nt,-11%
C[C@@H]1C(=O)O[C@H]2[C@@H](O)[C@@]34[C@H]5CC(C(C)(C)C)[C@]36[C@@H](OC(=O)[C@@H]6O)O[C@@]4(C(=O)O5)[C@@]12O (some centres undefined),8%,nt,9%,0%,-23%[1.9 µM],10%[21.7 µM]
COc1ccccc1NC(=O)Cn1cnc2c(cnn2-c2ccc(C)c(C)c2)c1=O,-24%,3%,-14%,-27%,-3%,4%
CCc1ccc(NC(=O)COc2ccc(Br)cn2)cc1,?,4%,13%,nt,nt,-5%
COc1ccc(Nc2ccc3c(c2)=NC2(CCCCC2)[N+]=3[O-])cc1,?,?,3.5µM*,-16%,-107%,?
CCOc1ccc(C(C)=O)cc1CSc1nnc(-c2ccoc2C)n1N,-5%,-11%,22µM*,14µM*,-23%,-20%
O=C(c1ccc(F)cc1)N1CCCCC(Sc2nnnn2-c2ccccc2)C1=O (centres undefined),1%,-8%,4.5µM*,-17%,-13%,8%
Cc1ccc(-n2nnnc2SCn2nnc3ccccc3c2=O)cc1,1%,-13%,?,-24%,-6%,1%
Cc1c(C#N)c(N=CN(C)C)c(C(=O)c2ccc(Br)cc2)n1-c1ccccc1,6%,15%[9.22 µM],22µM*,-8%,9%,-13%
CCOC(=O)c1c(/N=C/C2=C(O)CCCC2=O)sc2c1CCCC2,-4%,26%[9.22 µM],nt,nt,-9%[10 µM],-2%
COc1cccc(CNc2nc3ccccc3n2CCN2CCCCC2)c1OC,-1%,13µM*,6%,-11%,0%[10 µM],0%
O=C(NNS(=O)(=O)c1ccccc1[N+](=O)[O-])c1ccc(F)cc1,-1%,-7%[9.22 µM],-10%,nt,12%[10 µM],2%
COc1ccc(-n2c(=O)cc(N3CCN(c4ccccc4OC)CC3)[nH]c2=O)cc1,14%,-14%,-2%,-9%,-12%,-3%
N#CC1=C(N)NC(SCc2ccccc2)=C(C#N)C12CCCCC2,-8%,?,13µM*,-27%,-25%,-8%
CCCCCC(CC)COC(=O)CC(C(=O)OCC(CC)CCCC)S(=O)(=O)O (centres undefined),nt,-12%,nt,nt,-2%,nt
O=C(OCC(=O)N1CCN(c2ccccc2)CC1)c1cccc(Cl)c1,3%,-4%,1%,-6%,11%[10 µM],-1%
SMILES,KDM4E inh,HttQ103 aggreg,ALDH1A1 block,HPGD inh,HTT ATP protect,CBFb RUNX1 block
COc1ccc(CNC(=O)CN(Cc2ccccc2)S(=O)(=O)c2ccc(Cl)cc2)cc1,-4%,?,?,-14%,-19%,-1%
Cc1sc(NC(=O)Nc2ccccc2)c(C(N)=O)c1C,-8%,-5%[9.22 µM],13µM*,nt,-1%[10 µM],-5%
O=C(O)c1cccc(NC(=S)N/N=C/c2cccnc2)c1,?,16%,25µM*,nt,1%,-2%
COc1ccccc1CNC(=O)CC(C)C,-3%,?,2%,25µM*,?,0%
CC1CCC(NC(=S)NCCN(C)C)CC1 (centres undefined),-10%,12%,1.6µM*,nt,-16%,-2%
CCc1ccccc1N(CC)C(=O)CCc1nc(-c2ccc(C)cc2)no1,?,10µM*,1%,25µM*,-47%,7%
CCN(CC)CCN1C(=O)C(=O)/C(=C(/O)c2ccc3c(c2)CC(C)O3)C1c1ccc(OC)cc1 (centres undefined),-2%,-8%[9.22 µM],nt,nt,13%[10 µM],1%
Cc1cccc(C)c1N1CCN(C(=O)N2CCOCC2)CC1,-13%,-12%[9.22 µM],11µM*,nt,2%[10 µM],0%
CC1=CC(C)C(/C=N/n2cnnc2)C(C)C1 (centres undefined),6%,-2%,6%,-8%,11%,11%
O=C(Nc1ccc(Cl)c(Cl)c1)OCc1cncs1,6%,11µM*,0%,-39%,6%,11%
O=C1CS/C(=N/N=C\c2ccn[nH]2)N1,-7%,-37%[9.22 µM],nt,nt,-3%[10 µM],-12%
COC(=O)C1=C(C(=O)c2ccccc2)C(c2cccs2)n2nnnc2N1 (centres undefined),-2%,4%,22µM*,-7%,8%[10 µM],3%
C/C(CC(=O)NCc1ccco1)=N\NC(=O)CC#N,6%,nt,2%,nt,nt,-1%
NS(=O)(=O)c1ccc(CNS(=O)(=O)c2cc(C(=O)O)ccc2Cl)cc1,22%,11%,7%,nt,5%[10 µM],-12%
CC(=O)OC1CC2C(C)(C)C(O)CCC2(C)C2CC[C@]3(C)C(=CC(=O)OC3c3ccoc3)C12C (some centres undefined),2%,nt,-6%,4%,-45%,10%
CSC1=N/C(=C\c2ccc(Cl)cc2)C(=O)N1N(C)C,1%,7%[9.22 µM],5%,nt,-3%[10 µM],-4%
COC(=O)c1ccc(S(=O)(=O)N2CCN(C(c3ccccc3)c3ccccc3)CC2)n1C,0%,23%[9.22 µM],nt,nt,13%[10 µM],5%
CNCC(O)c1cccc(O)c1 (centres undefined),3%,nt,7%,-13%,-6%,6%
CN(C(=S)NC(=O)Cc1ccccc1)c1ccccc1,-7%,14%,?,nt,-4%,3%
O=C(Nc1cccc(F)c1)N1CC2(CCN(C(=O)c3cccc(F)c3)CC2)C1,nt,nt,-11%,-4%,-45%,nt
O=C(CN(CC1CCCO1)S(=O)(=O)c1ccc(S(=O)(=O)NCC2CCCO2)cc1)Nc1ccccc1 (centres undefined),8%,32%,-4%,3%,3%,2%
CCN1C(=O)c2cccc3c(S(=O)(=O)Nc4ncccc4C)ccc1c23,-28%,3%,10µM*,-25%,-26%,9%
